Our source for the binding signal values is publication PMC7862700, “An all-to-all approach to the identification of sequence-specific readers for epigenetic DNA modifications on cytosine”.

Holding throughout (test): DAPPL (digital affinity profiling via proximity ligation, sequencing); 10 mM Tris-HCl pH 7.5, 50 mM NaCl, 1 mM DTT, 4% glycerol, room temperature, 30 min; GST-TFs on glutathione beads, 16-mer random dsDNA library, 0.1% formaldehyde crosslink after washing; high values mean tight binding
Settings in all cases: protein: recombinant; tags: N-terminal GST; dsDNA, one strand shown

In one assay the target is T1, FLI1 (Homo sapiens, UniProt Q01543 1-452).
T1 sequence: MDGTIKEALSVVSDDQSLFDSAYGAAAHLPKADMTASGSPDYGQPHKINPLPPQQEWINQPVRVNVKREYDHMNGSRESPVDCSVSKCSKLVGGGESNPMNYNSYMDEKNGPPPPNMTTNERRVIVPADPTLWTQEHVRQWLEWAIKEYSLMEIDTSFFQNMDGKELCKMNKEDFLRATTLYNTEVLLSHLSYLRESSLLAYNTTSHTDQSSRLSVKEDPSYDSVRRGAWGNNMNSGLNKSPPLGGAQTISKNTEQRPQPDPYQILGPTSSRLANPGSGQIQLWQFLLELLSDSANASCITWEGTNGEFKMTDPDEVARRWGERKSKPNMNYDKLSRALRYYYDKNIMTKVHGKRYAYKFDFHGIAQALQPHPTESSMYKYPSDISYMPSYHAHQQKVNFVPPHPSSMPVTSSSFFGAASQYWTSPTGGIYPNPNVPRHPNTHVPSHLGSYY
An outline of the steps: (§1)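 GST fusions of human transcription factors were expressed in yeast and captured with glutathione beads. Once given DNA barcodes and pooled alongside a tag-only sample, they were incubated for 30 min at room temperature with 200 nmole of a random double-stranded 16-mer DNA library in Tris/NaCl/DTT/glycerol buffer, then washed, crosslinked (0.1% formaldehyde), proximity-ligated, PCR-amplified and sequenced on an Illumina NextSeq500. The binding signal of each hexamer is its read frequency for a factor divided by its frequency for the tag-only sample.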

A further assay deals with T2, ELK1 (Homo sapiens, UniProt P19419 1-428).
T2 sequence: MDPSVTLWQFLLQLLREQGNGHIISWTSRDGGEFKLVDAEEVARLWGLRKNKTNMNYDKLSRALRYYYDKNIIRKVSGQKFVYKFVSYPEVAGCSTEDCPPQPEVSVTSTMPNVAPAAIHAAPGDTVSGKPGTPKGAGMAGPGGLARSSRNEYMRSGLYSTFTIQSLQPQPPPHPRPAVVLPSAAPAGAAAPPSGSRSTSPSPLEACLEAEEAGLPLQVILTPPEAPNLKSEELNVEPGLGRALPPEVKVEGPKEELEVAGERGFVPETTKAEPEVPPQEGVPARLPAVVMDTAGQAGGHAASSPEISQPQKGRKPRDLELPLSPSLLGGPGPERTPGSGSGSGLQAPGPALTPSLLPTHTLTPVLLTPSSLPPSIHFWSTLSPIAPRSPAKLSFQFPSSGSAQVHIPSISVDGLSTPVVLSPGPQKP
The gist of the method:
as §1

The next assay deals with T3, GABPA (Homo sapiens, UniProt Q06546 1-454).
T3 sequence: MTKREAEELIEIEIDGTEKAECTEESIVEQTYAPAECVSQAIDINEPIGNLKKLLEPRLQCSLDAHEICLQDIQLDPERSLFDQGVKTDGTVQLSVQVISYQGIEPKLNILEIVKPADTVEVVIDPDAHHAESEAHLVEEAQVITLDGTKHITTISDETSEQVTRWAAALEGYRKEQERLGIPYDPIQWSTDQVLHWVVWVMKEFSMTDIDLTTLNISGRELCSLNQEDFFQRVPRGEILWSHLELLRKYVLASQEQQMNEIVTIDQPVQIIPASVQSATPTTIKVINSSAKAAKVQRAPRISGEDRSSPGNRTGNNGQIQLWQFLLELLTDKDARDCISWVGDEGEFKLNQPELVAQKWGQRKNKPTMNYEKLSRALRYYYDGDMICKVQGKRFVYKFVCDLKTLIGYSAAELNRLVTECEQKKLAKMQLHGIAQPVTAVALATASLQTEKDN
An outline of the steps:
as §1

A further assay deals with T4, ERG (Homo sapiens, UniProt P11308 1-479).
T4 sequence: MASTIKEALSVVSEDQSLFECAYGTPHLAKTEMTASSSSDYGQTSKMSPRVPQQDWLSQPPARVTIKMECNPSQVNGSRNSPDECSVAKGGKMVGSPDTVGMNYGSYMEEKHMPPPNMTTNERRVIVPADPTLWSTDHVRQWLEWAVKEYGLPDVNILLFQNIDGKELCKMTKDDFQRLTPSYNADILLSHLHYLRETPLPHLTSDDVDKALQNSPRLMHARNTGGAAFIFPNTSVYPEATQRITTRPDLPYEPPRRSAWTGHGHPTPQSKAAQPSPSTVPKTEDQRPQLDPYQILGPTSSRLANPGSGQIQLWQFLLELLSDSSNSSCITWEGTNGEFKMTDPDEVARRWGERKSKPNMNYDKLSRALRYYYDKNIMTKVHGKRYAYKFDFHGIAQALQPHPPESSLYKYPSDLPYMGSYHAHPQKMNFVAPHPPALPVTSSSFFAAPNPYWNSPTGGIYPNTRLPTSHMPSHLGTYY
The gist of the method: as §1

In a further assay the target is ELF1 (Homo sapiens, UniProt P32519 1-619). The gist of the method:
as §1

Another assay concerns the target T5, EHF (Homo sapiens, UniProt Q9NZC4 1-300).
T5 sequence: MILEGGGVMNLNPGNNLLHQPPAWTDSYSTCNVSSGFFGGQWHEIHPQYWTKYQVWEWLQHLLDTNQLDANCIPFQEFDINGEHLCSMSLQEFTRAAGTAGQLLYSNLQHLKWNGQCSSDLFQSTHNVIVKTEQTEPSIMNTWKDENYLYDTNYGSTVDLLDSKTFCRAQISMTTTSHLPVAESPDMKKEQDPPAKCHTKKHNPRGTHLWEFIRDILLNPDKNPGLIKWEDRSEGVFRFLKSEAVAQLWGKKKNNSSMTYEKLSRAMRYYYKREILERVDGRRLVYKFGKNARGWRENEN
An outline of the steps:
as §1

Another assay has as its target SPI1 (Homo sapiens, UniProt P17947 1-270). An outline of the steps:
as §1

In a further assay the target is SPIB (Homo sapiens, UniProt Q01892 1-262). The gist of the method:
as §1

The target of a further assay is T6, ELK3 (Homo sapiens, UniProt P41970 1-407).
T6 sequence: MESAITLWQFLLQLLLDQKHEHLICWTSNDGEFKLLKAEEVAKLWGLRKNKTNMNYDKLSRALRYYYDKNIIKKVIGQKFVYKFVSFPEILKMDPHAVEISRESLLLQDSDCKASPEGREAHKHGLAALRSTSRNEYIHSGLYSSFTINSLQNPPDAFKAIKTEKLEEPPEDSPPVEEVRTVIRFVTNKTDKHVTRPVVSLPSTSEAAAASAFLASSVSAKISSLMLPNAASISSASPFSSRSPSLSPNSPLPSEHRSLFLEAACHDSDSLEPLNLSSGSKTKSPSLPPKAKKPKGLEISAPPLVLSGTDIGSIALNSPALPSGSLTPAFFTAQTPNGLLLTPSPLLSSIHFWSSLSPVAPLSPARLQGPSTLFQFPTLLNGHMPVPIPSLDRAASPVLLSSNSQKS
The gist of the method:
as §1

Sequence of ELF1 (P32519 whole entry): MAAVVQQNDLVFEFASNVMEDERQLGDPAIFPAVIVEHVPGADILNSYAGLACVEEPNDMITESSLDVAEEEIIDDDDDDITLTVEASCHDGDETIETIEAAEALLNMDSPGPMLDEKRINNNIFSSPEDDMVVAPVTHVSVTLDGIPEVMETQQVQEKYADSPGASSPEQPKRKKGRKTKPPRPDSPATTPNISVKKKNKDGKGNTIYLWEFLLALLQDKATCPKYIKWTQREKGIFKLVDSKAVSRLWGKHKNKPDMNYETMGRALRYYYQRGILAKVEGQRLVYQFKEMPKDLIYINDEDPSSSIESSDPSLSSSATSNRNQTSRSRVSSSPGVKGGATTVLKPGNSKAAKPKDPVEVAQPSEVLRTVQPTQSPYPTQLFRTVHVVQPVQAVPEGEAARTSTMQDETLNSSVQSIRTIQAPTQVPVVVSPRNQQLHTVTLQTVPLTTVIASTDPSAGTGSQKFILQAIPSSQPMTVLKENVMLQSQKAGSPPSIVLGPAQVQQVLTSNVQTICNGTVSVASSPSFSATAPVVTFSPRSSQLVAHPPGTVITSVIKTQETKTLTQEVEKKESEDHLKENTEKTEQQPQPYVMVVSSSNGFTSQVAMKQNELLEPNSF
Sequence of SPIB (Q01892 whole entry): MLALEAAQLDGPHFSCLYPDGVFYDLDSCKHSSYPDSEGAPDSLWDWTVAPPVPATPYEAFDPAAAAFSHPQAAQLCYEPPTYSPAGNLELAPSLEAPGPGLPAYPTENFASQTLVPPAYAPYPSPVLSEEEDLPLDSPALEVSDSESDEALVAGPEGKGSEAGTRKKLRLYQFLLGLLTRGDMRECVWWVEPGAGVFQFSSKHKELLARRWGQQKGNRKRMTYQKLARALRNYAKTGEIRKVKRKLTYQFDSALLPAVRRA

Turning to GTCCTA, the binding signal is 1.15 fold enrichment (6-mer frequency, TF over GST control) with FLI1; 1.19 fold enrichment (6-mer frequency, TF over GST control) with ELK1; 1.22 fold enrichment (6-mer frequency, TF over GST control) with GABPA; 1.14 fold enrichment (6-mer frequency, TF over GST control) with ERG; 1.12 fold enrichment (6-mer frequency, TF over GST control) in the assay with ELF1; 1.16 fold enrichment (6-mer frequency, TF over GST control) in the assay with EHF. Moreover, the binding signal is 1.16 fold enrichment (6-mer frequency, TF over GST control) with SPI1; 1.18 fold enrichment (6-mer frequency, TF over GST control) in the assay with SPIB; 1.12 fold enrichment (6-mer frequency, TF over GST control) with ELK3.

Regarding TGAACA, the binding signal was 1.25 fold enrichment (6-mer frequency, TF over GST control) in the assay with FLI1; 1.23 fold enrichment (6-mer frequency, TF over GST control) in the assay with ELK1; 1.18 fold enrichment (6-mer frequency, TF over GST control) with GABPA; 1.21 fold enrichment (6-mer frequency, TF over GST control) in the assay with ERG; 1.26 fold enrichment (6-mer frequency, TF over GST control) in the assay with ELF1; 1.27 fold enrichment (6-mer frequency, TF over GST control) with EHF. Besides, the binding signal in the assay with SPI1 is 1.14 fold enrichment (6-mer frequency, TF over GST control); in the assay with SPIB, 1.23 fold enrichment (6-mer frequency, TF over GST control); in the assay with ELK3 it was 1.33 fold enrichment (6-mer frequency, TF over GST control).

As for TACGAC, the binding signal with FLI1 is 1.33 fold enrichment (6-mer frequency, TF over GST control); with ELK1, 1.2 fold enrichment (6-mer frequency, TF over GST control); with GABPA, 1.29 fold enrichment (6-mer frequency, TF over GST control); with ERG, 1.26 fold enrichment (6-mer frequency, TF over GST control); with ELF1, 1.27 fold enrichment (6-mer frequency, TF over GST control); with EHF, 1.23 fold enrichment (6-mer frequency, TF over GST control). Further, the binding signal with SPI1 was 1.25 fold enrichment (6-mer frequency, TF over GST control); with SPIB, 1.22 fold enrichment (6-mer frequency, TF over GST control); with ELK3, 1.36 fold enrichment (6-mer frequency, TF over GST control).

Turning to CCTTTC, the binding signal with FLI1 is 1.76 fold enrichment (6-mer frequency, TF over GST control); with ELK1, 1.57 fold enrichment (6-mer frequency, TF over GST control); with GABPA it was 1.61 fold enrichment (6-mer frequency, TF over GST control); with ERG it was 1.62 fold enrichment (6-mer frequency, TF over GST control); with ELF1 it was 1.57 fold enrichment (6-mer frequency, TF over GST control); in the assay with EHF, 1.57 fold enrichment (6-mer frequency, TF over GST control). Further, the binding signal is 1.64 fold enrichment (6-mer frequency, TF over GST control) in the assay with SPI1; 1.7 fold enrichment (6-mer frequency, TF over GST control) in the assay with SPIB; 1.64 fold enrichment (6-mer frequency, TF over GST control) with ELK3.

Take CCCGTA: the binding signal with FLI1 is 1.14 fold enrichment (6-mer frequency, TF over GST control); with ELK1 it was 1.11 fold enrichment (6-mer frequency, TF over GST control); with GABPA, 1.2 fold enrichment (6-mer frequency, TF over GST control); with ERG it was 1.2 fold enrichment (6-mer frequency, TF over GST control); with ELF1 it was 1.25 fold enrichment (6-mer frequency, TF over GST control); with EHF, 1.24 fold enrichment (6-mer frequency, TF over GST control). Moreover, the binding signal with SPI1 was 1.19 fold enrichment (6-mer frequency, TF over GST control); in the assay with SPIB, 1.14 fold enrichment (6-mer frequency, TF over GST control); with ELK3, 1.32 fold enrichment (6-mer frequency, TF over GST control).

ATTTCG: the binding signal is 1.24 fold enrichment (6-mer frequency, TF over GST control) with FLI1; 1.25 fold enrichment (6-mer frequency, TF over GST control) in the assay with ELK1; 1.29 fold enrichment (6-mer frequency, TF over GST control) with GABPA; 1.25 fold enrichment (6-mer frequency, TF over GST control) with ERG; 1.3 fold enrichment (6-mer frequency, TF over GST control) in the assay with ELF1; 1.35 fold enrichment (6-mer frequency, TF over GST control) with EHF. For the same sequence, the binding signal is 1.29 fold enrichment (6-mer frequency, TF over GST control) with SPI1; 1.37 fold enrichment (6-mer frequency, TF over GST control) with SPIB; 1.21 fold enrichment (6-mer frequency, TF over GST control) in the assay with ELK3.

Take GCTCCC: the binding signal was 1.37 fold enrichment (6-mer frequency, TF over GST control) with FLI1; 1.28 fold enrichment (6-mer frequency, TF over GST control) in the assay with ELK1; 1.34 fold enrichment (6-mer frequency, TF over GST control) in the assay with GABPA; 1.33 fold enrichment (6-mer frequency, TF over GST control) in the assay with ERG; 1.37 fold enrichment (6-mer frequency, TF over GST control) in the assay with ELF1; 1.33 fold enrichment (6-mer frequency, TF over GST control) in the assay with EHF. Further, the binding signal with SPI1 is 1.26 fold enrichment (6-mer frequency, TF over GST control); with SPIB it was 1.28 fold enrichment (6-mer frequency, TF over GST control); with ELK3, 1.18 fold enrichment (6-mer frequency, TF over GST control).

For TCGCTA, the binding signal in the assay with FLI1 was 1.17 fold enrichment (6-mer frequency, TF over GST control); with ELK1 it was 1.09 fold enrichment (6-mer frequency, TF over GST control); with GABPA, 1.24 fold enrichment (6-mer frequency, TF over GST control); in the assay with ERG, 1.07 fold enrichment (6-mer frequency, TF over GST control); in the assay with ELF1 it was 1.11 fold enrichment (6-mer frequency, TF over GST control); in the assay with EHF, 1.02 fold enrichment (6-mer frequency, TF over GST control). The binding signal with SPI1 was 1.04 fold enrichment (6-mer frequency, TF over GST control); in the assay with SPIB, 1.05 fold enrichment (6-mer frequency, TF over GST control); with ELK3 it was 1.23 fold enrichment (6-mer frequency, TF over GST control).
